Hit rate of the full screen: of about 63,000 compounds, about 1,100 (1.7%) were called active. The full list was thinned out, with actives kept by preference. Results with a measured potency or affinity are listed apart. Values without a mark were called inactive.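 Rule for the calls: active = compounds whose percent cytotoxicity in the single-dose primary screen, scaled between solvent and toxic-drug controls, exceeds 50; inactive = the rest.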

This experiment in a line: viability loss of HPDE-C7K cells – cell-based, fluorescence, HTS, primary screen (AID 431).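 Note: 0% = DMSO solvent wells and 100% = doxorubicin-treated wells.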 To be noted: HPDE-C7K KRASV12 cells, Alamar Blue viability, 48 h; at 10 µM; hits give high values. (Resazurin is reduced to fluorescent resorufin, in cell work by metabolically active cells.)
In the case of `Cc1cccc(C)c1-n1nnnc1S(=O)(=O)Cc1ccccc1Cl`, the cytotoxicity was -1.5%. Turning to `Cc1nc(SCC(=O)O)c2oc3ccccc3c2n1`, the cytotoxicity is -10.8%.

Take `CCn1c(SCC(=O)Nc2ccc(C(=O)OC)cc2)nnc1-c1cccs1`: the cytotoxicity was -8.2%. Under `O=S(=O)(c1cccc(-c2csc(-c3cccnc3)n2)c1)N1CCCCC1` stands -13.4%; under `O=C(CSc1nnc(NCc2ccccc2)s1)c1ccco1`, -6.2%; under `CC(=O)c1c(C)[nH]c(C(=O)N2CCc3ccccc32)c1C`, 10.3%. The result for `Cc1cc(NC(=O)C2CC(c3cccc(Br)c3)=NO2)no1` (centres undefined) reads -11%; that for `COc1cc(C2C(C#N)=C(N)Oc3cc(N)ccc32)cc(OC)c1OC` (centres undefined), 54.9% (active). Under `CCCNC(=O)Cc1ncn[nH]1` stands 3.6%. Consider `O=C(Nc1cccc(-c2nc3ccccc3[nH]2)c1)c1ccco1`, for which the cytotoxicity is 9.8%. As to `COc1ccc(OC)c2sc(N3CCN(c4ccccc4)CC3)nc12`, the cytotoxicity is 15.9%. Consider `CCCCn1c(NC(=O)c2ccccc2Cl)c(C#N)c2nc3ccccc3nc21`, for which the cytotoxicity is 35.8%. For the molecule `O=C(O)CCCNS(=O)(=O)c1cccs1`, the cytotoxicity is 8%.

With `COc1cccc(OCCn2c(C)c(/C=N/n3cnnc3)c3ccccc32)c1`, the cytotoxicity is 85.9% (active). Under `Cc1cc(N2CCN(c3cccc(C(F)(F)F)c3)CC2)n2ncnc2n1` stands -14.7%.

`CN(C)c1nc(N)nc(CSc2nnnn2C)n1`: the cytotoxicity is 8.9%. The result for `COc1ccc(Nc2cc(=O)n(C3CCCCC3)c(=O)[nH]2)c(OC)c1` reads -8.6%. Under `CCc1c(C)nc2cc(-c3ccc(OC)c(OC)c3)nn2c1N1CCCC1` stands 19.1%; under `c1ccc2c(c1)[nH]c1c(N3CCOCC3)ncnc12`, -3.2%.

As to `CC(C)(C)C1CCc2onc(C(=O)NCc3ccc(F)cc3)c2C1` (centres undefined), the cytotoxicity was -7%. As to `CCOC(=O)c1ccccc1NC(=O)CN(c1ccccc1OC)S(C)(=O)=O`, the cytotoxicity was -1.1%. As to `Cc1ccc(C(=O)CSC2=C(C#N)C(c3ccco3)C3=C(CC(C)(C)CC3=O)N2)cc1` (centres undefined), the cytotoxicity was 18.2%. Under `Cc1[nH]nc(-c2ccc(O)cc2O)c1Oc1ccccc1` stands 63.9% (active); under `Cc1cccc(CN2CCN(c3ccccn3)CC2)c1`, -9.1%.

For the origin of these results see PubChem BioAssay AID431 (Sanford-Burnham Center for Chemical Genomics, 2006).
